# Bioassay records (PubChem BioAssay)
# Compounds with a hit are over-represented: about 1.4% of the library has one in this group of screens.
# RXFP1 antagonist: blocks the human relaxin receptor RXFP1; 350,000 compounds, 0.59% hits; HEK293-RXFP1, relaxin-stimulated cAMP HTRF, 30 min; stronger effect = lower value; activity change, negative = inhibition, % at 57.5 µM; AID 1259400; Q9HBX9;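 active = activity change of -60% or lower, but not beyond a set lower limit; inconclusive = change between -60% and -40%, or beyond the set limit; inactive = change above -40%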; also: % is scaled to controls: 0 for no effect and ±100 for the full control effect
# RXFP1 agonist: activates the human relaxin receptor RXFP1 | Potency, µM (titrated, usually from 57.5 µM), for inactives: top-dose activation, most hits filed as activators | Q9HBX9 | 370,000 compounds, 0.3% hits | HEK293T-RXFP1 cAMP TR-FRET, 30 min; response scale: percent of porcine relaxin response, buffer zero; also: potency is read from the fitted curve at half-maximal effect; % is scaled to controls: 0 for no effect and ±100 for the full control effect; nearly all actives have a fitted effect of over 60% in size
#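 HEK293 cells stably expressing RXFP1, treated 30 min at 37C with compounds plus PDE4 inhibitor Ro 20174; cAMP measured by HTRF TR-FRET. Normalized to buffer and 29 nM porcine relaxin; EC50 by Hill fit.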
# KCNH2 3.1 inh: inhibitors of human KCNH2 3.1 potassium channel isoform; U2OS KCNH2 3.1, thallium flux FluxOr; stronger effect = lower value; activity change, % (tested at about 1.8 µM); 340,000 compounds, 0.95% hits; AID 720553;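 active = maximum activity change below -70%; inconclusive = maximum activity change from -70% to -50%; inactive = maximum activity change above -50%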;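 also: thallium influx rate constant from kinetic fluorescence after stimulation buffer; % is scaled to controls: 0 for no effect and ±100 for the full control effect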
#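 We transduce U2OS cells with the mutant 3.1 virus, culture them overnight, load FluxOr with Red40 quencher for 45 min, then add stimulation buffer and read kinetically for 2 min to derive a normalized rate constant.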
# PTHR1 ag: agonists of human PTHR1 parathyroid hormone receptor; Potency, µM (titrated, usually from 115 µM), without a hit: at the top dose activation, most hits filed as activators; HEK293 GP2 PTHR1 cells, GloSensor cAMP luminescence, 1 h; Q03431; 410,000 compounds, 0.075% hits; also: potency is read from the fitted curve at half-maximal effect; nearly all actives have a fitted effect of over 55% in size
#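 HEK-293-derived GP2 cells expressing PTHR1 and a GloSensor cAMP reporter, 3,000/well, plated overnight, given luciferin plus IBMX (each 0.5 mM as added) for 1 h at 37 °C, then compound for 1 h at 37 °C. Luminescence was read after 15 min at room temperature.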
# Glioma ERSR ind: inducers of ER stress response in human glioma cells; U87-MG GRP78 promoter luciferase reporter, 16 h; Potency, µM, inactives show at the top dose activation, usual class: activators; 420,000 compounds, 0.02% hits; also: potency is read from the fitted curve at half-maximal effect; series mostly up to about 76 µM; % of control where 0% means no effect; nearly all actives have a fitted effect of over 35% in size
#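 Stably transfected U87-MG glioma cells carrying a GRP78-based luciferase sensor; 16 h compound incubation. Luminescence end-point read 10 min after Bright-Glo addition at room temperature.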
# hERG WT inh: KCNH2 (human, wildtype) channel inhibition; AID 720551; Q12809; U2OS, BacMam KCNH2, thallium flux FluxOr; stronger effect = lower value; 340,000 compounds, 0.37% hits; activity change, % at 1.84 µM;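 active = maximum activity change below -70%; inconclusive = maximum activity change between -70% and -50%; inactive = maximum activity change above -50%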; also: % is scaled to controls: 0 for no effect and ±100 for the full control effect
# Target sequence (Q12809 whole entry, looked up): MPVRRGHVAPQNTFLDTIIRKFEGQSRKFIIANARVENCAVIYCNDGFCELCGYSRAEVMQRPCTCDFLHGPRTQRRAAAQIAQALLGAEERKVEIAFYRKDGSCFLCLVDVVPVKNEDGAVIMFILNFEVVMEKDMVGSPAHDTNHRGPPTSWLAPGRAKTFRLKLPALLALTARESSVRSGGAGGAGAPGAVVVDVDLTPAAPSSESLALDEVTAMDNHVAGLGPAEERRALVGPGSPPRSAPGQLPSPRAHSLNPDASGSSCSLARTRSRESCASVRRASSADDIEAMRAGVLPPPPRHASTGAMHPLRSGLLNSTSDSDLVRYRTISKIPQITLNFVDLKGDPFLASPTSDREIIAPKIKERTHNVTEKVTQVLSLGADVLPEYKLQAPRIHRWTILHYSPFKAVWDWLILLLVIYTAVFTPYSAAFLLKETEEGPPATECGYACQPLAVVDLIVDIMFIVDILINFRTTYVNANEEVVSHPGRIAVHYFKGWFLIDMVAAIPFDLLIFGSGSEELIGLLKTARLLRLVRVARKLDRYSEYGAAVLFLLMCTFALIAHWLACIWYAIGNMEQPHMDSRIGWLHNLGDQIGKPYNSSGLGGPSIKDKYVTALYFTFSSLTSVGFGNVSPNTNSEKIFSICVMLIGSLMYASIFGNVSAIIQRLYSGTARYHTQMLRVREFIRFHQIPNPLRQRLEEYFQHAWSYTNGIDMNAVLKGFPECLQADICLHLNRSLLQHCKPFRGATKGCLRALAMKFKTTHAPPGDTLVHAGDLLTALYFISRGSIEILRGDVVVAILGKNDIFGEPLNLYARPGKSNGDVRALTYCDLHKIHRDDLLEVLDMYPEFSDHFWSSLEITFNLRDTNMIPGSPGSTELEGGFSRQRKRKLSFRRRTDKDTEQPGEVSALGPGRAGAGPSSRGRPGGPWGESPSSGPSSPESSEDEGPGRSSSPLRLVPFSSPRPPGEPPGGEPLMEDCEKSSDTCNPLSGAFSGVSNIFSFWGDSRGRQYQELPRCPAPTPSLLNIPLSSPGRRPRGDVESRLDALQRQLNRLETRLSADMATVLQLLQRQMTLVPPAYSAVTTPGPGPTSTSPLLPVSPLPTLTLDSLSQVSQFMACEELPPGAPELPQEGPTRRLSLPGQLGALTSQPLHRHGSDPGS
#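 U2OS cells transduced with wild-type KCNH2 virus are loaded with FluxOr dye for 45 min, and thallium flux is measured in kinetic reads before and after stimulation buffer. Rate constants are normalized to DMSO controls.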
# The depositor's hits bear a star; i = inactive; ? = inconclusive; nt = not tested or not shown; [ ] = dose if it differs, or a comment. Unless noted, calls follow the shape of the dose curve; as a rule, active = well fitted curve in the direction sought with a large enough effect; inconclusive = small, poorly fitted or top-dose-only effect, or another doubt; inactive = no such curve, though single readings can be large; an effect the other way counts as inactive or inconclusive.
SMILES,RXFP1 antagonist,RXFP1 agonist,KCNH2 3.1 inh,PTHR1 ag,Glioma ERSR ind,hERG WT inh
Cc1ccc([C@H]2Nc3ccc(S(=O)(=O)Nc4cccc(Cl)c4C)cc3[C@H]3C=CC[C@H]32)cc1,-62*,2%,nt,i,-5%,nt
Cc1noc(C(=O)NCc2ccco2)c1Cl,nt,0%,-3,i,-4%,-3
Cc1c(C(=O)N2CCCCC2)oc2ccc(Br)cc12,-13,0%,-11,-18%,3%,-2
COc1cccc(C(=O)Nc2ccc3nc(SCC(=O)N4CCOCC4)sc3c2)c1,-96*,-1%,nt,-12%,-7%,nt
CN(C)c1ccc(NC(=O)C2C3C=CC(C3)C2C(=O)O)cc1 (stereo unspecified),-119*,-15%,-9,i,-3%,4
Cc1ccc(Nc2nc(N)nc(CN3CCN(Cc4ccc5c(c4)OCO5)CC3)n2)c(C)c1,5,1%,?,-7%[57.5 µM],-4%,7
CCOc1ccc(NC(=O)CSc2nnc(CCNC(=O)c3ccc(OC)cc3)n2CC)cc1,3,-2%,3,i,-2%,1
CN(C(=O)CSC1=Nc2ccccc2C2=NC(c3ccccc3)C(=O)N12)C1CCCCC1 (stereo unspecified),7,-1%,-11,i,1%,3
CCn1c(C)cc(O)cc1=O,19,4%,6,-3%,-4%,-15
COc1ccc(C2C(C#N)=C(N)OC3=C2C(=O)CC(C)(C)C3)cc1OC (stereo unspecified),-76*,0%,14,-7%,-3%,5
CNC(=O)c1nnsc1S(=O)(=O)c1ccc(Cl)cc1,-83*,-3%,7,-28%,-15%,-4
CO/N=C/c1ccc(Sc2ccccc2)c([N+](=O)[O-])c1,-12,0%,-44,-16%[57.5 µM],7%,-2
O=C(NCCCn1ccnc1)Nc1ccc2c(c1)OCO2,-5,3%,4,-7%,12%,-112*
Cc1cccc(-c2cc3nc4c(c(NCc5ccco5)n3n2)CCCC4)c1,-32,-2%,-83*,-4%[57.5 µM],8%,?
CCOc1cc2[nH]c(=S)n(CCC(=O)NC3CCCCC3)c(=O)c2cc1OCC,-6,nt,0,?,0%,-8
Cc1ccc(-n2cc(CN3CCC(O)(c4ccccn4)CC3)c(-c3ccc(F)cc3)n2)cc1,-36,0%,-73*,-11%,-11%,?
CC/C(=N\NC(=O)CNC(=O)/C=C/c1ccc(OC)cc1)c1ccccc1,-25,-2%,25,-9%,-7%,-136*
COC(=O)N1CCCCC1c1cc(C(=O)Nc2cccc3c2CCCC3)no1 (stereo unspecified),nt,nt,nt,-38%,0%,nt
COc1ccc(-n2nc(C(=O)NCC(=O)NCCCN3CCOCC3)c3ccccc3c2=O)cc1Cl,17,?,2,i,-5%,0
COc1ccc(NC(=O)CC2C(=O)N(C)C(=S)N2CCc2ccc(F)cc2)cc1 (stereo unspecified),-27,0%,-4,-19%,-4%,5
Cc1ccc(CN2CCC(C(=O)c3ccc(F)cc3)CC2)cc1,6,nt,-75*,-9%,-2%,6
COc1ccc(C(=O)NC2CC2)cc1OC1CCN(Cc2cc(C)c(C)cc2C)CC1,-4,-4%,-75*,i,-2%,?
CCOP(=O)(OCC)C(Nc1ccccc1)c1ccco1 (stereo unspecified),3,1%,-118*,i,-2%,-4
CCN(CC)c1ccc(CNc2nc3ccccc3n2CCN2CCOCC2)cc1,-23,1%,-77*,-29%,-4%,23
CCOc1ccccc1NS(=O)(=O)N(C)C,11,-1%,-12,-4%[57.5 µM],-2%,-15
SMILES,RXFP1 antagonist,RXFP1 agonist,KCNH2 3.1 inh,PTHR1 ag,Glioma ERSR ind,hERG WT inh
CSc1nnc(-c2cnccn2)n1C,1,0%,-97*,i,2%,-15
CCOC(=O)N1CCC(NC(=O)c2cc(COc3c(C)cccc3C)on2)CC1,-7,2%,-17,-21%,-2%,4
O=C(CN1C(=O)C2(OCCCO2)c2ccccc21)NCc1ccccc1,-1,1%,7,-46%,7%,-1
COc1ccccc1C(=O)Nc1ccnn1C1CCN(CC2CC=CCC2)CC1 (stereo unspecified),1,-1%,-80*,i,-5%,24
CCOC(=O)C1(CC2CC2)CCN(Cc2ccc(OC)cc2F)CC1,-1,-2%,-108*,-19%,-4%,17
CCCOc1cccc(C2c3c(-c4ccccc4O)n[nH]c3C(=O)N2Cc2ccco2)c1 (stereo unspecified),-80*,0%,nt,-28%,5%,nt
CC(=O)OC1CCC2C3CCC4OC(=O)CCC4C3CCC12C (stereo unspecified),-8,nt,-5,-18%,-3%,0
Clc1ccc(-c2ccc(-c3nn4c(-c5ccco5)nnc4s3)o2)cc1,4,nt,10,?,-2%,2
O=C(c1ccc(-c2ccc([N+](=O)[O-])cc2)o1)N1CCCCCCC1,-71*,1%,19,-23%,9%,7
Cc1cc(C(=O)NNC(=O)[C@H](C)NC(=O)c2ccc(Br)cc2)c(C)o1,1,nt,-8,-8%,-3%,-11
CC(=O)N1N=C(c2cccc([N+](=O)[O-])c2)OC1c1cccc(Br)c1 (stereo unspecified),-6,2%,7,-5%,4%,1
Cc1ccc(NC(=O)CSc2ccc(C(N)=O)cc2[N+](=O)[O-])cc1,10,2%,-2,i,3%,-1
O=C(NCCCN1CCCC1)c1ccc(CS(=O)(=O)c2ccc(Cl)cc2)o1,-2,0%,-29,i,-4%,20
Cc1cc(Br)ccc1NC(=O)c1sc2ncnc(N3CCN(c4ccccn4)CC3)c2c1C,-32,4%,-110*,-42%,0%,-106*
C[C@H](CO)N1C[C@H](C)[C@@H](CN(C)S(C)(=O)=O)Oc2c(NC(=O)Nc3ccc4c(c3)OCO4)cccc2C1=O,nt,nt,-2,-21%,0%,0
CCOC(=O)c1c(NC(=O)c2ccc(S(=O)(=O)N3CCC(C)CC3)cc2)sc2c1CCN(C)C2,-63*,-36%,nt,-18%,-11%,nt
O=C(CSc1nncn1-c1ccccc1)Nc1ccccc1,-15,0%,14,-19%,-4%,-10
Cc1ccc(C(F)(F)F)cc1NC(N)=S,7,5%,-18,-4%,-4%,i
Cc1ccccc1CCN1CCCC(CN(C)C(=O)C(=O)c2ccco2)C1 (stereo unspecified),-5,4%,-90*,i,8%,-2
COc1ccccc1NC(=S)NC1CCCC1,-4,nt,1,-12%,-2%,0
COc1ccccc1N1CCN(CCNC(=O)Nc2cccc(C)c2C)CC1,-16,0%,-35,-11%,-6%,-124*
O=C(CSc1nccc(=O)[nH]1)Nc1ccc(S(=O)(=O)N2CCOCC2)cc1,6,-1%,2,-15%[57.5 µM],-5%,18
